Eight molecules from PubChem BioAssay (NCI) can be followed below.

SMILES strings stand for the structures. About 83,000 compounds went through this panel and 20% of them were active in at least one assay; those are over-represented in the sample as a whole.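 Step 1: grow cells in 96-well plates. Step 2: add test compound at a single concentration. Step 3: incubate 48 h. Step 4: record percent growth.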 Unmarked numbers belong to inactive results. Active and inactive are the calls of the source. How the source made its calls: active means growth percent below 10; inactive means the rest.

What all share (assay): NCI-60 one-dose screen, 48 h (100 = growth as untreated, 0 = no growth, -100 = all killed)
In assay [1] the test system is DU-145 prostate. As to conditions: 10 µM unless noted.
Assay [2] relates to MALME-3M melanoma. As to conditions: 10 µM unless noted.
Assay [3] concerns MDA-MB-231 breast. Particulars: 10 µM unless noted.
Assay [4] deals with RXF 393 renal. As to conditions: 10 µM unless noted.
The test system of assay [5] is SF-268 CNS. As to conditions: 10 µM unless noted.
The subject of assay [6] is SF-295 CNS. As to conditions: 10 µM unless noted.
The test system of assay [7] is SF-539 CNS. As to conditions: 10 µM unless noted.
Assay [8] deals with UACC-257 melanoma. Particulars: 10 µM unless noted.
The subject of assay [9] is M14 melanoma. Particulars: 10 µM unless noted.
Assay [10] deals with HCT-15 colon. Particulars: 10 µM unless noted.
Assay [11] deals with HT29 colon. As to conditions: 10 µM unless noted.
In assay [12] the test system is SNB-75 CNS. Particulars: 10 µM unless noted.
The test system of assay [13] is SNB-19 CNS. Particulars: 10 µM unless noted.
In assay [14] the test system is U251 CNS. Particulars: 10 µM unless noted.
Assay [15] relates to PC-3 prostate. As to conditions: 10 µM unless noted.
The subject of assay [16] is UACC-62 melanoma. Particulars: 10 µM unless noted.
The subject of assay [17] is LOX IMVI melanoma. Particulars: 10 µM.
In assay [18] the test system is SK-MEL-28 melanoma. Particulars: 10 µM unless noted.

Regarding `O=C(NNc1nc2cc(F)ccc2n2c(CN3CCCCC3)ccc12)c1cnccn1`, the growth in assay [1] is -43.7% (active); in assay [2] it was 22.6%; in assay [3], -31.1% (active); in assay [4] it was -83.3% (active); in [5], -20.9% (active); in assay [6], -92% (active). In addition, the growth in assay [7] was -66% (active); in assay [8], -81.1% (active); in [9], -86.5% (active); in assay [10] it was -52.4% (active); in assay [11] it was 8.19% (active); in [12], -9.76% (active). The growth in assay [13] is -8.81% (active); in assay [14], -84.8% (active); in assay [15], -18.3% (active); in [16], -35.2% (active); in assay [17], -69.7% (active); in [18], -57.4% (active).
Regarding `CC(=O)N1CCN(Cc2ccc3c(NNC(=O)c4cnccn4)nc4cc(F)ccc4n23)CC1`, the growth is 39.4% in assay [1]; 30.4% in [2]; 36.5% in assay [3]; 54.2% in assay [4]; 28.7% in [5]; 10.7% in assay [6]. Moreover, the growth was 6.02% (active) in assay [7]; 13.3% in [8]; -31.4% (active) in [9]; 30.3% in assay [10]; 35.9% in [11]; 65.7% in assay [12]. Besides, the growth in [13] was 25.4%; in [14], 13.1%; in [15], 40.9%; in [16] it was 9.03% (active); in [17], 10.3%; in [18], 30.4%.
As for `CN1CCN(c2ccc(C(=O)/C=C/c3ccc(Br)cc3)cc2)CC1`, the growth in [1] is 32.9%; in assay [2] it was 74.4%; in [3] it was 16.7%; in [4], 31.5%; in [5], 62.2%; in assay [6], 35.2%. Moreover, the growth in assay [7] was -34.9% (active); in assay [8] it was 25.4%; in assay [9], -36.3% (active); in assay [10], 8.41% (active); in assay [11], 6.76% (active); in assay [12] it was 28.3%. Also, the growth in [13] is 31.4%; in assay [14], -75.7% (active); in [15], 34.4%; in [16], -9.44% (active); in [17] it was -13.4% (active); in [18], 37.7%.
As to `Nc1n[nH]c2cccc(C#Cc3cccc(NC(=O)c4cccc(Cl)c4)c3)c12`, the growth is 55.8% in assay [1]; 46.4% in [2]; 9.79% (active) in assay [3]; -14.7% (active) in [4]; 41.1% in [5]; 15.3% in assay [6]. For the same molecule, the growth in [7] is 8.74% (active); in assay [8] it was 48.5%; in assay [9], 15.9%; in assay [10], 20%; in assay [12] it was 35.7%; in [13], 55.2%. Besides, the growth in assay [14] was 46.1%; in [15], 20.5%; in assay [16], 32.4%; in assay [17], 17.7%; in assay [18], 42.5%.
Consider `O=C1C(=Nc2ccc(F)c(Cl)c2)c2cccc3cccc1c23`, for which the growth in [1] is 80.3%; in assay [2], 49.8%; in assay [3], 59.6%; in assay [4], 107%; in [5], 68.6%; in [6], 47.3%. Moreover, the growth in [7] was 26.8%; in assay [8] it was 49%; in [9], 63.2%; in assay [10] it was 8.52% (active); in assay [11] it was 5.96% (active); in assay [12], 66.5%. Moreover, the growth in assay [13] is 71.2%; in assay [14] it was 24.7%; in assay [15], 77.9%; in assay [16], 52.8%; in assay [17] it was 46.9%; in assay [18], 57.9%.
For the molecule `COc1ccc(C(=O)/C=C/c2c(F)cccc2Cl)cc1S(N)(=O)=O`, the growth is -0.489% (active) in assay [1]; 12.7% in assay [2]; 17.2% in assay [3]; -44.4% (active) in assay [4]; 24.4% in assay [5]; 12.7% in [6]. Further, the growth in assay [7] is -62.9% (active); in [8], 12.7%; in [9], -59.4% (active); in assay [10] it was -11.9% (active); in assay [11] it was 8.46% (active); in assay [12] it was 29.7%. For the same molecule, the growth in [13] was 19.6%; in assay [14], -86.8% (active); in [15], 18.8%; in assay [16], 15.4%; in assay [17], -69.1% (active); in assay [18] it was -4.35% (active).
`O=C(NNc1nc2cc(F)ccc2n2c(CN3CC4CNCC4C3)ccc12)c1ccncn1` (stereo not drawn): the growth in assay [1] is 42.1%; in assay [2], 22.5%; in [3] it was 27.5%; in assay [4], 64.1%; in [5] it was 28.3%; in assay [6], 2.58% (active). For the same molecule, the growth in assay [7] is -10.3% (active); in [8], 12.1%; in assay [9], -15.6% (active); in assay [10], 28.9%; in [11], 31.7%; in [12] it was 49%. Moreover, the growth is 22.2% in [13]; 9.87% (active) in assay [14]; 32.6% in assay [15]; -13.4% (active) in assay [16]; 6.59% (active) in assay [17]; 23.2% in [18].
As to `CC(=O)NNc1ccc2nnc(-c3ccccc3)n2n1`, the growth is 103% in assay [1]; 98.5% in [2]; 106% in assay [3]; 101% in assay [4]; 95% in [5]; 104% in assay [6]. The growth in assay [7] is 103%; in assay [8], 109%; in assay [9], 98.8%; in assay [10] it was 103%; in [11] it was 129%; in assay [12], 90.3%. The growth in assay [13] was 97.3%; in [14] it was 101%; in [15], 107%; in [16] it was 98.6%; in assay [17], 99.3%; in assay [18], 107%.
